Experimental data reported in PubChem BioAssay (NCI).
The panel holds about 83,000 compounds, 20% with a hit somewhere; the sample as a whole holds those more often.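 Plates (96-well) were seeded with cells, treated with compound at one concentration, and incubated for 48 hours before percent growth was determined.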 Activity calls are given as the source filed them. How the source made its calls: active means growth percent below 10; inactive means the rest.

Assays:
Experiment in all cases: NCI-60 one-dose screen, 48 h (100 = growth as untreated, 0 = no growth, -100 = all killed)
Conditions in all cases: 10 µM
HCT-15 colon = tested on: HCT-15 colon
HT29 colon = tested on: HT29 colon
SNB-75 CNS = tested on: SNB-75 CNS
SNB-19 CNS = tested on: SNB-19 CNS
U251 CNS = tested on: U251 CNS
PC-3 prostate = tested on: PC-3 prostate
SK-MEL-5 melanoma = tested on: SK-MEL-5 melanoma
UACC-62 melanoma = tested on: UACC-62 melanoma
LOX IMVI melanoma = tested on: LOX IMVI melanoma
SK-MEL-28 melanoma = tested on: SK-MEL-28 melanoma

Measured: growth

N#Cc1c(-c2ccc(F)cc2)nc(SCc2ccc(F)cc2)nc1N1CCOCC1
inactive: HCT-15 colon 79.9% | HT29 colon 92.9% | SNB-19 CNS 43.7% | U251 CNS 47.1% | PC-3 prostate 71.6% | SK-MEL-5 melanoma 74.3% | UACC-62 melanoma 69.3% | LOX IMVI melanoma 76.4% | SK-MEL-28 melanoma 85.8%
active: SNB-75 CNS -17.5%

COc1ccc(-c2cc(-c3cc(C(=O)c4ccc(Br)cc4)n4ccc(C)cc34)nc(N)c2C#N)cc1
inactive: HCT-15 colon 89.6% | HT29 colon 77.4% | SNB-75 CNS 108% | SNB-19 CNS 91.3% | U251 CNS 64.7% | PC-3 prostate 89.4% | SK-MEL-5 melanoma 87.5% | UACC-62 melanoma 81.2% | LOX IMVI melanoma 54.6% | SK-MEL-28 melanoma 69.6%

Cc1ccc(-c2nc3ccc(C(=O)N=Nc4c(O)[nH]c5ccc([N+](=O)[O-])cc45)cc3[nH]2)cc1
active: U251 CNS 5.86%
inactive: HCT-15 colon 104% | HT29 colon 66.6% | SNB-75 CNS 78.4% | SNB-19 CNS 55.4% | PC-3 prostate 60.8% | SK-MEL-5 melanoma 89.3% | UACC-62 melanoma 85.6% | LOX IMVI melanoma 54.9% | SK-MEL-28 melanoma 60.4%

CC(=C(c1ccc(OCCN2CCCCCC2)cc1)c1ccc(OCCN2CCCCCC2)cc1)c1ccc(Cl)cc1
active: HCT-15 colon -76% | HT29 colon -94.8% | SNB-75 CNS -97.2% | SNB-19 CNS -99.2% | U251 CNS -100% | PC-3 prostate -83.3% | SK-MEL-5 melanoma -100% | UACC-62 melanoma -98.3% | LOX IMVI melanoma -100% | SK-MEL-28 melanoma -98.5%

O=c1oc2ccccc2cc1-c1csc(N=Nc2c(O)[nH]c3ccc(Br)cc23)n1
inactive: HCT-15 colon 97% | HT29 colon 109% | SNB-75 CNS 96.1% | SNB-19 CNS 29% | U251 CNS 40.4% | PC-3 prostate 89.1% | SK-MEL-5 melanoma 98.1% | UACC-62 melanoma 78.1% | LOX IMVI melanoma 62.8% | SK-MEL-28 melanoma 105%

Cc1ccc2nc(-c3ccc(-c4nnc(SCC(=O)Nc5ccc(Cl)cc5)o4)cc3)[nH]c2c1
active: U251 CNS -21% | LOX IMVI melanoma -45.6%
inactive: HCT-15 colon 21.9% | HT29 colon 31.2% | SNB-75 CNS 101% | SNB-19 CNS 26.7% | PC-3 prostate 14% | SK-MEL-5 melanoma 83.9% | UACC-62 melanoma 56.3% | SK-MEL-28 melanoma 39.7%

COc1cc(/C=N/NC(=O)c2ccc3nc(-c4ccc(Cl)cc4)[nH]c3c2)cc(OC)c1OC
active: HT29 colon -50.2% | SNB-75 CNS -47.5% | SNB-19 CNS -94.1% | U251 CNS -86.6% | PC-3 prostate -41.6% | SK-MEL-5 melanoma -82.6% | UACC-62 melanoma -76.7% | LOX IMVI melanoma -81.1% | SK-MEL-28 melanoma -87.9%
inactive: HCT-15 colon 55.7%

Cc1nc2c(cnn2-c2ccccc2)c(=O)n1-c1ccc(NC(=O)c2ccc(F)cc2)cc1
inactive: HCT-15 colon 66.1% | HT29 colon 63.5% | SNB-75 CNS 64.5% | SNB-19 CNS 80.4% | U251 CNS 81.1% | PC-3 prostate 53.1% | UACC-62 melanoma 63.1% | LOX IMVI melanoma 61.8% | SK-MEL-28 melanoma 83.8%
active: SK-MEL-5 melanoma -15.4%

O=C(CNc1nc(-c2ccccc2)cs1)Nc1ccc(Br)cc1
active: HCT-15 colon -89.4% | HT29 colon -55.8% | SNB-75 CNS -3.24% | SNB-19 CNS -99.4% | U251 CNS -89.8% | PC-3 prostate -27.8% | SK-MEL-5 melanoma -99.8% | UACC-62 melanoma -84.1% | LOX IMVI melanoma -98.7% | SK-MEL-28 melanoma -96.3%

Cc1cc(C)cc(Oc2cccc(-c3c(C)nnn3C3CCN(CCN(C)C)CC3)n2)c1
inactive: HT29 colon 11% | SNB-75 CNS 16.7% | SNB-19 CNS 47.7% | U251 CNS 36.5% | PC-3 prostate 37.7% | UACC-62 melanoma 18.2% | SK-MEL-28 melanoma 19%
active: HCT-15 colon 7.96% | SK-MEL-5 melanoma -53.4% | LOX IMVI melanoma 2.35%

CCCCCc1ccc(S(=O)(=O)Nc2cc(-c3csc(N(C)C(C)=O)n3)ccc2N2CCN(C)CC2)cc1
inactive: HT29 colon 15.2% | SNB-75 CNS 40% | SNB-19 CNS 41% | U251 CNS 19.6% | PC-3 prostate 37% | SK-MEL-28 melanoma 11.8%
active: HCT-15 colon 1.4% | SK-MEL-5 melanoma -6.97% | UACC-62 melanoma -62.2% | LOX IMVI melanoma -71.1%

O=c1c2ccccc2nc(COc2ccccc2)n1/N=C/c1ccc(N2CCCC2)cc1
inactive: HCT-15 colon 82.8% | HT29 colon 79.9% | SNB-75 CNS 108% | SNB-19 CNS 89.5% | U251 CNS 105% | PC-3 prostate 80.3% | SK-MEL-5 melanoma 62.4% | UACC-62 melanoma 61.6% | LOX IMVI melanoma 86.6% | SK-MEL-28 melanoma 100%

COc1ccc2[nH]c(O)c(N=NC(=O)COc3ccc(NC(=O)Nc4ccc(Cl)cc4)cc3)c2c1
inactive: HCT-15 colon 99.5% | SNB-75 CNS 42.8% | PC-3 prostate 18% | SK-MEL-5 melanoma 32.2%
active: HT29 colon 8.21% | SNB-19 CNS 3.67% | U251 CNS -87.2% | UACC-62 melanoma -30.2% | LOX IMVI melanoma -59.7% | SK-MEL-28 melanoma -72.3%

Cc1ccc(-c2nc3ccc(C(=O)N=Nc4c(O)[nH]c5ccc(Br)cc45)cc3[nH]2)cc1
active: U251 CNS -76% | LOX IMVI melanoma -27.8%
inactive: HCT-15 colon 96.6% | HT29 colon 47.9% | SNB-75 CNS 107% | SNB-19 CNS 46.1% | PC-3 prostate 62.6% | SK-MEL-5 melanoma 84.1% | UACC-62 melanoma 98% | SK-MEL-28 melanoma 99.3%

COc1ccc(-c2ccc(/C=N/NC(=O)c3[nH]c4ccc(Br)cc4c3-c3ccccc3)s2)cc1
inactive: HCT-15 colon 68.4% | HT29 colon 84.5% | SNB-75 CNS 88.1% | SNB-19 CNS 73.8% | U251 CNS 35.9% | PC-3 prostate 91.7% | SK-MEL-5 melanoma 106% | UACC-62 melanoma 45.9% | LOX IMVI melanoma 75.5% | SK-MEL-28 melanoma 105%

Cc1cc(C)nc(NS(=O)(=O)c2ccc(N/C(N)=N/c3nccc(-c4cccs4)n3)cc2)n1
inactive: HCT-15 colon 97.4% | HT29 colon 108% | SNB-75 CNS 78.6% | SNB-19 CNS 100% | U251 CNS 102% | PC-3 prostate 86.6% | SK-MEL-5 melanoma 96.2% | UACC-62 melanoma 96.3% | LOX IMVI melanoma 77.8% | SK-MEL-28 melanoma 106%

Nc1nc(Nc2ccc(Cl)cc2)nn1Cc1cccc(Br)c1
inactive: HCT-15 colon 29.9% | HT29 colon 54.1% | SNB-75 CNS 69.9% | SNB-19 CNS 57.2% | U251 CNS 58.6% | PC-3 prostate 22.9% | SK-MEL-5 melanoma 47.4% | UACC-62 melanoma 29.9% | LOX IMVI melanoma 13.7% | SK-MEL-28 melanoma 44.8%

COc1ccc(C2N(c3ccc(Br)cc3)N=C(C(C)=O)N2[C@H]2[C@H](OC(C)=O)O[C@H](COC(C)=O)[C@@H](OC(C)=O)[C@@H]2OC(C)=O)cc1 (stereo not given in full)
inactive: HCT-15 colon 61.4% | HT29 colon 75.2% | SNB-75 CNS 74.7% | SNB-19 CNS 78.2% | U251 CNS 74.8% | PC-3 prostate 43.2% | SK-MEL-5 melanoma 77.7% | UACC-62 melanoma 56.9% | LOX IMVI melanoma 71.1% | SK-MEL-28 melanoma 86.4%

COc1ccc(OC)c(/C=N/NC(=O)c2ccc3nc(-c4ccc(Cl)cc4)[nH]c3c2)c1
inactive: HCT-15 colon 41.8% | HT29 colon 79.7% | SNB-75 CNS 72.8% | SNB-19 CNS 54.3% | U251 CNS 74.3% | PC-3 prostate 41.5% | SK-MEL-5 melanoma 31.2% | UACC-62 melanoma 75.7% | LOX IMVI melanoma 65.4% | SK-MEL-28 melanoma 85.4%

O=C(Nc1ccc(F)c(Cl)c1)c1cc(-c2ccc(F)cc2F)ccc1O
active: HCT-15 colon -18.7% | SNB-75 CNS -20.9% | PC-3 prostate 1.28% | SK-MEL-5 melanoma -90.6% | UACC-62 melanoma -54.6% | LOX IMVI melanoma -57.2% | SK-MEL-28 melanoma -16.2%
inactive: HT29 colon 26.8% | SNB-19 CNS 13% | U251 CNS 11.5%

Cc1ccc(NC(=O)NCn2c(=O)[nH]c3ccccc3c2=O)cc1
inactive: HCT-15 colon 92.1% | HT29 colon 109% | SNB-75 CNS 29% | SNB-19 CNS 52.6% | U251 CNS 61.5% | PC-3 prostate 84.1% | SK-MEL-5 melanoma 85.1% | UACC-62 melanoma 60.9% | LOX IMVI melanoma 83.7% | SK-MEL-28 melanoma 94.5%

CN1CCc2c(sc3ncnc(N/N=C/c4cn(-c5ccccc5)nc4-c4ccc(Br)cc4)c23)C1
inactive: HCT-15 colon 27.4% | HT29 colon 16.5% | SNB-75 CNS 88.8% | SNB-19 CNS 62.4% | U251 CNS 44.9% | PC-3 prostate 20.8% | SK-MEL-5 melanoma 50% | UACC-62 melanoma 67.3% | LOX IMVI melanoma 28.4% | SK-MEL-28 melanoma 68.9%

CCOC(=O)C1=C(N)N(c2ccccc2)C2=C(C(=O)CC(C)(C)C2)C1c1ccc(Cl)cc1 (stereo not given)
inactive: HCT-15 colon 14.5% | HT29 colon 34.8% | SNB-75 CNS 73% | SNB-19 CNS 34.9% | U251 CNS 42% | PC-3 prostate 21.6% | SK-MEL-5 melanoma 27.7% | UACC-62 melanoma 22.2% | LOX IMVI melanoma 41.5% | SK-MEL-28 melanoma 44.5%

N#Cc1c(NC(=O)c2ccc(C(F)(F)F)c(Cl)c2)sc2c1CCC(=O)C2
active: HCT-15 colon -62.3% | HT29 colon -25.8% | SNB-75 CNS -37.7% | SNB-19 CNS -55.3% | U251 CNS -84.7% | PC-3 prostate -10.2% | SK-MEL-5 melanoma -98.8% | UACC-62 melanoma -78.9% | LOX IMVI melanoma -52.6% | SK-MEL-28 melanoma -83.4%

O=C(c1ccc(Cl)cc1)C1[C@H](c2ccc(Br)cc2)[C@@H](c2ccccc2)NC12C(=O)Nc1ccc(Br)cc12 (stereo not given in full)
active: HCT-15 colon -91.6% | HT29 colon -54.5% | SNB-75 CNS 0.834% | SNB-19 CNS -51% | U251 CNS -79.9% | PC-3 prostate -23.5% | SK-MEL-5 melanoma -60.3% | UACC-62 melanoma -83.9% | LOX IMVI melanoma -100% | SK-MEL-28 melanoma -93.8%

COc1cccc(-c2ccc(/C=N/NC(=O)c3[nH]c4ccc(Br)cc4c3-c3ccccc3)o2)c1
active: HCT-15 colon 1.34% | HT29 colon -9.03% | U251 CNS 7.57% | SK-MEL-5 melanoma -0.615%
inactive: SNB-75 CNS 31% | SNB-19 CNS 40.3% | PC-3 prostate 20.2% | UACC-62 melanoma 28.8% | LOX IMVI melanoma 12.3% | SK-MEL-28 melanoma 42.5%
